# From PubChem BioAssay (NCATS)
# Inconclusive results are not listed. Entries that show only a call come without a potency. Active and inactive are the calls of the source. Calls come from the whole dose curve; as a rule, active = well fitted curve in the direction sought with a large enough effect; inconclusive = small, poorly fitted or top-dose-only effect, or another doubt; inactive = no such curve, though single readings can be large; an effect the other way counts as inactive or inconclusive. Numbered stars: 1 amine (or outer) side, 2 acyl side, 3 side chain; on linkers, the order of the positions; unused ones are H or OH. Square brackets hold non-standard residues; d marks the D form. Peptide text beside a SMILES is read from it. * marks the point of attachment. ξ: configuration not given here. X9 = CCC(C)(N*)C(=O)C1CC[C@@H](C(=O)N[C@@H](Cc2ccccc2)C(=O)NCC(=O)O)N1; X8 = O=C([C@@H]1CC(O)CN1[*:1])[*:2]; aIle = CC[C@@H](C)[C@H](N)C(=O)O; Thr(3ξ) = CC(O)[C@H](N)C(=O)O; ξIva = CCC(C)(N)C(=O)O; Aib = CC(C)(N)C(=O)O
# Molecular target: Cellular tumor antigen p53 (Homo sapiens) (UniProt P04637)
# Test: Primary qHTS for small molecule compounds that upregulate eGFP-tagged delta133p53alpha (in N-terminal) cells. (AID 2060322);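 note: cells pre-induced with doxycycline then dosed without doxycycline; nearly all actives have a fitted effect of over 75% in size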
# Conditions: NCI-H358 eGFP-delta133p53alpha fluorescence, 24 h; activation: stronger effect = higher value
# Method in brief: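 NCI-H358 cells pre-induced 24 h with 10 ng/ml doxycycline for eGFP-delta133p53alpha, plated dox-free and exposed 24 h at 37C to titrated compounds. Fixed, Hoechst-stained; gated GFP peak intensity by laser scanning cytometry, normalized to DMSO (0%) and 57.5 uM 5-azacytidine (100%).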
# Cellular tumor antigen p53 (Homo sapiens), sequence (P04637 whole entry, looked up): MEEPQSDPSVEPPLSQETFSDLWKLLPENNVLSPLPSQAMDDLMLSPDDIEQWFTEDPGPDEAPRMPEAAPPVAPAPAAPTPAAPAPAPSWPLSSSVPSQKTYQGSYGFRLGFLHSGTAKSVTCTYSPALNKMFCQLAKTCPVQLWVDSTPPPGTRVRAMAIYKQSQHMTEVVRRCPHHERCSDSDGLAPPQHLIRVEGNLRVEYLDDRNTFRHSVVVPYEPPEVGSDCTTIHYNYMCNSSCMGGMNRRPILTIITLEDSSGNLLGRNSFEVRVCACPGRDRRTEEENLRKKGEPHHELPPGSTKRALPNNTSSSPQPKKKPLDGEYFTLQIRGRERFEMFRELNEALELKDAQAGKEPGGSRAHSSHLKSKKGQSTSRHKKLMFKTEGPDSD
row,Compound,activation
1,CC(C)(C)OC(=O)c1ncn2c1C(C)(C)Nc1ccccc1-2,-12.5% (inactive)
2,Cc1cc(F)ccc1-c1nc(NCCN=C(N)NC#N)nc2c1ccc(=O)n2-c1c(F)cccc1F,-4.46% (inactive)
3,C[C@@H]1O[C@@H](O[C@H]2[C@H](O)[C@@H](O[C@@H]3O[C@H](CO)[C@@H](O)[C@H](O[C@@H]4O[C@H](CO)[C@@H](O)[C@H](O)[C@H]4O)[C@H]3O)[C@H](O[C@H]3CC[C@@]4(C)C(=CC[C@@H]5C4CC[C@@]4(C)C5C[C@@H]5OC6(CC[C@@](C)(CO[C@@H]7O[C@H](CO)[C@@H](O)[C@H](O)[C@H]7O)O6)[C@@H](C)[C@@H]54)C3)O[C@@H]2CO)[C@H](O)[C@H](O)[C@H]1O (some centres not stated),-25.2% (inactive)
4,C[C@@H]1O[C@@H](O[C@H]2[C@@H]3C=CO[C@@H](O[C@@H]4O[C@H](CO)[C@@H](O)[C@H](O)[C@H]4O)[C@@H]3[C@@]3(CO)O[C@@H]23)[C@H](O)[C@H](OC(=O)/C=C/c2ccccc2)[C@H]1O,0.763% (inactive)
5,O=C1NC(Cc2ccc(O)cc2)C(=O)N2CCCC12 (configuration not stated),-19.8% (inactive)
6,C=CCc1ccc(O[C@@H]2O[C@H](CO)[C@@H](O)[C@H](O)[C@H]2O)c(OC)c1,-19.6% (inactive)
7,CC(=O)OC1C(O)C(C)(O)C(/C=C/C(=O)O)C2(C)CCCC(C)(C)C12 (configuration not stated),-17.6% (inactive)
8,COc1cccc(OC)c1-c1ccc(C[C@H](NC(=O)c2c(Cl)cccc2Cl)C(=O)O)cc1,1.67% (inactive)
9,C/C(=C\CO)CC/C=C(\C)C(=O)O[C@@H]1O[C@H](CO)[C@@H](O)[C@H](O)[C@H]1O,-19.6% (inactive)
10,Cc1ccc2c(c1)C=Cc1cc(C)ccc1C2c1cn(Cc2ccc(C(=O)Nc3nn[nH]n3)o2)c(=O)[nH]c1=S,-8.33% (inactive)
11,CC(=O)Nc1ccn(C2COC(COC(=O)c3ccccc3)O2)c(=O)n1 (configuration not stated),16.4% (inactive)
12,CC1CC(=O)C2=C(CCC3(O)C(O)c4c(O)cccc4C(=O)C23O)C1 (configuration not stated),12.2% (inactive)
13,CC(C)C1NC(=O)C(CC2(O)c3ccccc3N3C(=O)C(Cc4ccccc4)NC32)NC1=O (configuration not stated),-9.82% (inactive)
14,COc1c(N2CC3CCCNC3C2)c(F)cc2c(=O)c(C(=O)O)cn(C3CC3)c12 (configuration not stated),3.34% (inactive)
15,COC(=O)C[C@H]1C(C)(C)[C@H](OC(=O)C(C)C)C2CC3=C4CC(=O)O[C@@H](c5ccoc5)[C@]4(C)CCC3[C@@]1(C)C2=O (some centres not stated),11.6% (inactive)
16,C=C[C@H]1[C@H](O[C@@H]2O[C@H](CO)[C@@H](O)[C@H](O)[C@H]2O)OC=C(C(=O)OC)[C@H]1CC=O,-32.8% (inactive)
17,CCOc1ccc(-c2cc(NC(=O)c3c(F)cccc3F)c(C(=O)O)s2)cc1,15.7% (inactive)

# Molecular target: Aldehyde dehydrogenase, mitochondrial (Homo sapiens) (UniProt P05091)
# Test: qHTS for Inhibitors of the Aldehyde Dehydrogenase Family (ALDH2) Primary screen (AID 2061308); note: nearly all actives have a fitted effect of over 55% in size
# Conditions: ALDH2 enzyme inhibition qHTS, 1536-well; series mostly up to 56 µM
Compound,Potency,"activity change, negative = inhibition"
COc1ccc(C2(CNC(=O)[C@](C)(Cc3c[nH]c4ccccc34)NC(=O)Nc3ccc([N+](=O)[O-])cc3)CCCCC2)nc1,inactive,
Cc1cc(C)c(NC(=O)N(Cc2ccc3c(c2)Cc2ccccc2-3)C2CCCCCC2)c(C)c1,inactive,
COc1cc(CO)ccc1O[C@@H]1O[C@H](CO)[C@@H](O)[C@H](O)[C@H]1O,inactive,
COc1ccc([C@H]2Cc3cccc(O)c3C(=O)O2)cc1OC,inactive,
CC(=O)OC1C[C@]2(C)C(O)CC(C)=C[C@H](OC(=O)c3ccc(O)cc3)C2[C@]1(O)C(C)C (some centres not stated),inactive,
C=C1C(O)C[C@@H]2C(C(=O)O)=CO[C@@H](O[C@@H]3O[C@H](CO)[C@@H](O)[C@H](O)[C@H]3OC(=O)c3ccc(O)cc3)[C@H]12 (some centres not stated),inactive,
CC[C@@H](C)[C@H](NC(=O)C(C)(C)NC(=O)[C@H](CCC(N)=O)NC(=O)C(C)(CC)NC(=O)[C@H](Cc1c[nH]c2ccccc12)NC(C)=O)C(=O)N[C@H](C(=O)NC(C)(C)C(=O)N[C@@H](CC(C)C)C(=O)NC(C)(C)C(=O)N1CCC[C@H]1C(=O)N[C@@H](CCC(N)=O)C(=O)NC(C)(C)C(=O)N1CC(O)C[C@H]1C(=O)NC(C)(CC)C(=O)C1CC[C@@H](C(=O)N[C@@H](Cc2ccccc2)C(=O)NCC(=O)O)N1)C(C)O (some centres not stated) (Ac-W[ξIva]Q[Aib][aIle][Thr(3ξ)][Aib]L[Aib]PQ[Aib][X8]-X9),,-2.86% [at 11.2 µM] (inactive)
COC(=O)[C@@H](NC(=O)[C@H](CC(C)C)NC(=O)N(Cc1ccccc1)C[C@@H](O)[C@H](Cc1ccccc1)NC(=O)OC(C)(C)C)C(C)C,,-10% [at 11.2 µM] (inactive)
CC(=O)C1=CCC2C3CC=C4CC(O)CC(O)C4(C)C3C(O)CC12C (configuration not stated),inactive,
C=C(C)C1Cc2cc(C(=O)OC3OC(CO)C(O)C(O)C3O)ccc2O1 (configuration not stated),inactive,
CC1=C(C(=O)O)/C(=C\CO[C@@H]2O[C@H](CO)[C@@H](O)[C@H](O)[C@H]2O)C(OC(=O)/C=C/c2ccc(O)cc2)C1 (some centres not stated),inactive,
CC(=O)OC1C(O)/C(C)=C\C2C(OC(=O)c3ccccc3)C(C)CC2(OC(C)=O)C(OC(C)=O)C(C)/C=C/C(C)(C)C1OC(C)=O (configuration not stated),inactive,
COC(=O)C1=CO[C@@H](O[C@@H]2O[C@H](CO)[C@@H](O)[C@H](O)[C@H]2O)[C@H]2[C@@H]1C=C[C@]21C=C([C@H](C)OC(=O)/C=C/c2ccc(O)cc2)C(=O)O1,inactive,
OC[C@H]1O[C@@H](OC[C@H]2O[C@@H](OC/C=C/c3ccccc3)[C@H](O)[C@@H](O)[C@@H]2O)[C@@H](O)[C@@H]1O,inactive,
C/C1=C\CCC(C)CCO[C@@H]2O[C@H](CO[C@@H]3OC[C@H](O)[C@H](O)[C@H]3OC1=O)[C@@H](O)[C@H](O)[C@H]2O (some centres not stated),inactive,
C=C1CC[C@@H]2[C@](C)(CC[C@H](O)[C@@]2(C)CCC=C(C)C)[C@@H]1Cc1c[nH]c2ccccc12,inactive,
CC(C)=CCCC1(C)/C=C/C(OC(=O)C=C(C)C)C(C)(O)/C=C/C(=O)/C(CO)=C\C1 (configuration not stated),inactive,
O=C(O[C@@H]1O[C@H](CO)[C@@H](O)[C@H](O)[C@H]1O)c1c(O)cc(O)cc1/C=C/c1ccccc1,inactive,
C[C@@H]1N[C@H]2N(C1=O)c1ccccc1[C@@]2(O)C[C@@H]1C(=O)N[C@@H](C)c2nc3ccccc3c(=O)n21,inactive,
FC(F)(F)c1ccc(Nc2nc3ccc(Oc4ccnc(-c5ncc(C(F)(F)F)[nH]5)c4)cc3[nH]2)cc1,inactive,

Compound,Potency,"activity change, negative = inhibition"
CC(=O)O[C@@H]1[C@H](O[C@@H]2OC[C@](O)(CO)[C@H]2O)[C@@H](O[C@@H]2O[C@@H](C)[C@H](O)[C@@H](O)[C@H]2O)[C@H](OC(=O)[C@]23CCC(C)(C)C[C@H]2C2=CCC4[C@@]5(C)C[C@H](O)[C@H](O[C@@H]6O[C@H](C(=O)O)[C@@H](O)[C@H](O)[C@H]6O)[C@@](C)(C(=O)O)C5CC[C@@]4(C)[C@]2(C)CC3)O[C@@H]1C (some centres not stated),inactive,
CC1=C2CC(=O)C(C)CC/C=C(\C)CC2OC1=O (configuration not stated),inactive,
CC1(CCOC2OC(CO)C(O)C(O)C2O)CCC23OC2(C1)C(O)CC1C(C)(C(=O)O)CCCC13C (configuration not stated),inactive,
CC(C)(C)OC(=O)c1ncn2c1C(C)(C)Nc1ccccc1-2,inactive,
Cc1cc(F)ccc1-c1nc(NCCN=C(N)NC#N)nc2c1ccc(=O)n2-c1c(F)cccc1F,inactive,
C[C@@H]1O[C@@H](O[C@H]2[C@H](O)[C@@H](O[C@@H]3O[C@H](CO)[C@@H](O)[C@H](O[C@@H]4O[C@H](CO)[C@@H](O)[C@H](O)[C@H]4O)[C@H]3O)[C@H](O[C@H]3CC[C@@]4(C)C(=CC[C@@H]5C4CC[C@@]4(C)C5C[C@@H]5OC6(CC[C@@](C)(CO[C@@H]7O[C@H](CO)[C@@H](O)[C@H](O)[C@H]7O)O6)[C@@H](C)[C@@H]54)C3)O[C@@H]2CO)[C@H](O)[C@H](O)[C@H]1O (some centres not stated),,9.58% [at 11.2 µM] (inactive)
C[C@@H]1O[C@@H](O[C@H]2[C@@H]3C=CO[C@@H](O[C@@H]4O[C@H](CO)[C@@H](O)[C@H](O)[C@H]4O)[C@@H]3[C@@]3(CO)O[C@@H]23)[C@H](O)[C@H](OC(=O)/C=C/c2ccccc2)[C@H]1O,inactive,
O=C1NC(Cc2ccc(O)cc2)C(=O)N2CCCC12 (configuration not stated),inactive,
C=CCc1ccc(O[C@@H]2O[C@H](CO)[C@@H](O)[C@H](O)[C@H]2O)c(OC)c1,inactive,
CC(=O)OC1C(O)C(C)(O)C(/C=C/C(=O)O)C2(C)CCCC(C)(C)C12 (configuration not stated),inactive,
COc1cccc(OC)c1-c1ccc(C[C@H](NC(=O)c2c(Cl)cccc2Cl)C(=O)O)cc1,inactive,
C/C(=C\CO)CC/C=C(\C)C(=O)O[C@@H]1O[C@H](CO)[C@@H](O)[C@H](O)[C@H]1O,inactive,
Cc1ccc2c(c1)C=Cc1cc(C)ccc1C2c1cn(Cc2ccc(C(=O)Nc3nn[nH]n3)o2)c(=O)[nH]c1=S,inactive,
CC(=O)Nc1ccn(C2COC(COC(=O)c3ccccc3)O2)c(=O)n1 (configuration not stated),inactive,
CC1CC(=O)C2=C(CCC3(O)C(O)c4c(O)cccc4C(=O)C23O)C1 (configuration not stated),inactive,
CC(C)C1NC(=O)C(CC2(O)c3ccccc3N3C(=O)C(Cc4ccccc4)NC32)NC1=O (configuration not stated),inactive,
COc1c(N2CC3CCCNC3C2)c(F)cc2c(=O)c(C(=O)O)cn(C3CC3)c12 (configuration not stated),inactive,
COC(=O)C[C@H]1C(C)(C)[C@H](OC(=O)C(C)C)C2CC3=C4CC(=O)O[C@@H](c5ccoc5)[C@]4(C)CCC3[C@@]1(C)C2=O (some centres not stated),inactive,
C=C[C@H]1[C@H](O[C@@H]2O[C@H](CO)[C@@H](O)[C@H](O)[C@H]2O)OC=C(C(=O)OC)[C@H]1CC=O,inactive,
CCOc1ccc(-c2cc(NC(=O)c3c(F)cccc3F)c(C(=O)O)s2)cc1,inactive,
